PubChem BioAssay (NCATS)
Records with an inconclusive call do not appear. Calls of active or inactive are those of the source. Unless noted, calls come from the whole dose curve; as a rule, active = well fitted curve in the direction sought with a large enough effect; inconclusive = small, poorly fitted or top-dose-only effect, or another doubt; inactive = no such curve, though single readings can be large; an effect the other way counts as inactive or inconclusive.

Key:
[1] = target: ATP-dependent 6-phosphofructokinase (Trypanosoma brucei brucei) (UniProt O15648); experiment: qHTS Assay to Find Inhibitors of T. brucei phosphofructokinase: hit validation (AID 492961);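 note: luminescence reports ADP formed as PFK phosphorylates fructose-6-phosphate with ATP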
Sequence of ATP-dependent 6-phosphofructokinase (Trypanosoma brucei brucei) (O15648 whole entry, looked up): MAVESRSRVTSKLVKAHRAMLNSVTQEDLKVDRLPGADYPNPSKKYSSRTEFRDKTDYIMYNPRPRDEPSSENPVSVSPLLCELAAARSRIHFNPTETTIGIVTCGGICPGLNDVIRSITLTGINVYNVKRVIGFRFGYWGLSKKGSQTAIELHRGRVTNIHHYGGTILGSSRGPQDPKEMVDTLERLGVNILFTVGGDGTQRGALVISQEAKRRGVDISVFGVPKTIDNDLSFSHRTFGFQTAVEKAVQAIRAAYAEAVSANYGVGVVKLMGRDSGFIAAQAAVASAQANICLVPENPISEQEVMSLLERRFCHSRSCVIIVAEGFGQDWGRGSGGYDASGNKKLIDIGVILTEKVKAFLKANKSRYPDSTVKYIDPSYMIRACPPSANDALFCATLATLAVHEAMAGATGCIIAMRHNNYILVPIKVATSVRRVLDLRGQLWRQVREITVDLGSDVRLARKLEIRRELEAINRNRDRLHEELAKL
Procedure, shortened: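 Reaction: 0.1 M triethanolamine pH 8.0, 5 mM MgCl2, F6P 0.5 mM, ATP 0.1 mM, PFK 1.25 nM, 45 min RT. Read-out: ADP-Glo luminescence. Analysis: concentration-response fits, classed by r2 and efficacy.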

[2] = target: Ubiquitin carboxyl-terminal hydrolase 1 (Homo sapiens) (UniProt O94782); experiment: Inhibitors of USP1/UAF1: Pilot qHTS (AID 504865);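 note: rhodamine fluorescence freed from ubiquitin-rhodamine substrate followed over time; top concentration of the series differs between compounds; nearly all actives have a fitted effect of over 35% in size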
Sequence of Ubiquitin carboxyl-terminal hydrolase 1 (Homo sapiens) (O94782 whole entry, looked up): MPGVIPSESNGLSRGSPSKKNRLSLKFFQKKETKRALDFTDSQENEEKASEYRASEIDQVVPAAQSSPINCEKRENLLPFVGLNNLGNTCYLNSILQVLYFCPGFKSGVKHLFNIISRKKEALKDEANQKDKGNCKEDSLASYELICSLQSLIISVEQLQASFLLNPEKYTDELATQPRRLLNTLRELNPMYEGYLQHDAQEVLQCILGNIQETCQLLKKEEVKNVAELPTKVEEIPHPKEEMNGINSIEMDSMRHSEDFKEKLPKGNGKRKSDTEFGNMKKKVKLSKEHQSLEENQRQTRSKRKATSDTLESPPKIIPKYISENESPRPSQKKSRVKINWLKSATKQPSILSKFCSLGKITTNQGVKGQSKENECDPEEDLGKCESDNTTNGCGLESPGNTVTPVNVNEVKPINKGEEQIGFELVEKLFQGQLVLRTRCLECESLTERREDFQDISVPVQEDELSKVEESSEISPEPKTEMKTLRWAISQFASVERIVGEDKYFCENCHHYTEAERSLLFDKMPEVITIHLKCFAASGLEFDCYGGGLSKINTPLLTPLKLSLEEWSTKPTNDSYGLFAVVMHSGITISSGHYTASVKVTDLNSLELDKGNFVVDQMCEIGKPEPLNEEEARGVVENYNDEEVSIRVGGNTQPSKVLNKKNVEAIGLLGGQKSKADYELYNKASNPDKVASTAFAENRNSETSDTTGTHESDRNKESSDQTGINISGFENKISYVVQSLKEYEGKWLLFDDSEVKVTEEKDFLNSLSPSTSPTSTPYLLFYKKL
Procedure, shortened: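 Enzyme-free wells gave the negative control, while test wells held 1nM USP1/UAF1 preincubated with compound for 15 min at room temperature. Ub-Rho at 150nM final started the reaction, and fluorescence at 480/540 nm was recorded kinetically.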

[3] = target: Luciferin 4-monooxygenase (Photinus pyralis) (UniProt P08659); experiment: Biochemical firefly luciferase enzyme assay for NPC (AID 624030);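 note: purified P. pyralis luciferase at 10 nM with luciferin and ATP substrate; nearly all actives have a fitted effect of over 70% in size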
Sequence of Luciferin 4-monooxygenase (Photinus pyralis) (P08659 whole entry, looked up): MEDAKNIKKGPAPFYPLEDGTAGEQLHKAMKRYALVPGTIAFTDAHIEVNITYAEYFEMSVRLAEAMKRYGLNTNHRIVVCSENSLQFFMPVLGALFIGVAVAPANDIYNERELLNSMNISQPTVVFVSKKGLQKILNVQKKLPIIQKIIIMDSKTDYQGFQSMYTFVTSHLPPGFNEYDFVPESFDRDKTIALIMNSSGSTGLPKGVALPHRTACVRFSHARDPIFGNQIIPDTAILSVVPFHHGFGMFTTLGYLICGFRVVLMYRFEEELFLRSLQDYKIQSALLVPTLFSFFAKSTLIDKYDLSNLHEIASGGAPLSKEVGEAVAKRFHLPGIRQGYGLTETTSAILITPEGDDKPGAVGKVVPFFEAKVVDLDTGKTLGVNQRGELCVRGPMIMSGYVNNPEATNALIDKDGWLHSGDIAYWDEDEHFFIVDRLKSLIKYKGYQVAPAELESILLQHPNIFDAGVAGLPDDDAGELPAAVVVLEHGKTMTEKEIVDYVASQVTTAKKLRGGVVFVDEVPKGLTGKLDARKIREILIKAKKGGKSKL
Procedure, shortened: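 Counter-screen for direct inhibition of the luciferase enzyme by approved-drug library compounds, run at 10 nM enzyme in 50 mM Tris acetate (final). Luminescence was read within 5 min of enzyme-buffer addition and normalized to PTC124 versus DMSO (0%).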

[4] = S16 Schwann cell viability assay (CellTiter-Glo assay) (AID 624031);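 note: cellular ATP luminescence as a viability measure; nearly all actives have a fitted effect of over 70% in size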
Procedure, shortened: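 Untransfected S16 rat Schwann cells; compound 24 h, 37 °C/5% CO2; CellTiter-Glo ATP luminescence. % activity vs no-cell wells and DMSO controls (0%); concentration-effect curves classed by r2, response magnitude, activity.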

[5] = S16 Schwann cell PMP22 intronic element beta-lactamase assay (AID 624044; calls by dose curve; note: nearly all actives have a fitted effect of over 15% in size); settings: S16 rat Schwann cells, PMP22 element beta-lactamase FRET, 24 h; ratio activity, negative = inhibition: at 38.3 µM (top of the series) unless noted
Procedure, shortened: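 Rat S16 Schwann cells with beta-Lac driven by a PMP22 intronic element, compound-treated 24 h at 37 °C. LiveBLAzer FRET B/G read: 460 nm normalized to potassium clavulanate vs DMSO; 535 nm FRET as viability; concentration-effect curves classified.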

[6] = target: Cytochrome P450 2D6 (Homo sapiens) (UniProt P10635); experiment: Cytochrome P450 family 2 subfamily D member 6 (CYP2D6) small molecule antagonists: luciferase biochemical (cell-free) qHTS assay (AID 1645840; active = well fitted curve in the direction sought with a large enough effect in the repeat runs; an effect the other way counts as inactive or inconclusive; note: nearly all actives have a fitted effect of over 55% in size)
Sequence of Cytochrome P450 2D6 (Homo sapiens) (P10635 whole entry, looked up): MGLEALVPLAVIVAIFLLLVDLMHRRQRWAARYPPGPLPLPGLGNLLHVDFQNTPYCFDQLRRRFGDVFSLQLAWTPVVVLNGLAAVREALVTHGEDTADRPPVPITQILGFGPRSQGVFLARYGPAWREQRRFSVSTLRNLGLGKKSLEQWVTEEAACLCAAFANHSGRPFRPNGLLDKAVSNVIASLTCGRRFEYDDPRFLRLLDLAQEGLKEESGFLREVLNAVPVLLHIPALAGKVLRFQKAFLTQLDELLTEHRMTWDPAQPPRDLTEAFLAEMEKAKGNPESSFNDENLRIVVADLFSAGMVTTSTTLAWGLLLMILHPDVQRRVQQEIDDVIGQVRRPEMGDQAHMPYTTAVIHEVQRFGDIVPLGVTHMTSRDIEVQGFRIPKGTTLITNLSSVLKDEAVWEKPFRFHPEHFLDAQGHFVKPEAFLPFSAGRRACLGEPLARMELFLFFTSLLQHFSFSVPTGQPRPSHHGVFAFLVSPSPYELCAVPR
Procedure, shortened: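 P450-Glo luminescent screen: recombinant CYP2D6 enzyme–proluciferin substrate mix preincubated with compound 10 min at room temperature, then NADPH regeneration added for 1 h at room temperature. Detection reagent added for 20 min; luciferin light read as relative luminescence units.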

[7] = target: Cytochrome P450 3A4 (Homo sapiens) (UniProt P08684); experiment: Cytochrome P450 family 3 subfamily A member 4 (CYP3A4) small molecule antagonists: luciferase qHTS assay (AID 1645841; active = well fitted curve in the direction sought with a large enough effect in the repeat runs; an effect the other way counts as inactive or inconclusive; note: nearly all actives have a fitted effect of over 45% in size)
Sequence of Cytochrome P450 3A4 (Homo sapiens) (P08684 whole entry, looked up): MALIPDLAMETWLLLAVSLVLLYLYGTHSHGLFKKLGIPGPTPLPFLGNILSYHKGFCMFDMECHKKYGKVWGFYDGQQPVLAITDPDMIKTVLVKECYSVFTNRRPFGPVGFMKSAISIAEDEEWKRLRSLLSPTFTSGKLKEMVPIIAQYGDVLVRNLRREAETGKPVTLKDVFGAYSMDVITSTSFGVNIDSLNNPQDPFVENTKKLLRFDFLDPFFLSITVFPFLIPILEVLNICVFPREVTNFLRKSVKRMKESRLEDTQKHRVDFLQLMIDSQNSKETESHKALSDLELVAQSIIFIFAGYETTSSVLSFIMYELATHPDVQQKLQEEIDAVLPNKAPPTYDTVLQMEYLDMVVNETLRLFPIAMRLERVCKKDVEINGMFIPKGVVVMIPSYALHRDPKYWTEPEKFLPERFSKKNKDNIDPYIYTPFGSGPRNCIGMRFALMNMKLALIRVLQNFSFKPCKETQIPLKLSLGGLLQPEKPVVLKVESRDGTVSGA
Procedure, shortened: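 P450-Glo CYP3A4 enzyme with proluciferin substrate was preincubated with DMSO-dissolved compounds for 10 min at room temperature. NADPH regeneration solution started a 1 h reaction. Detection reagent stopped it, and luminescence was read after 20 min.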

[8] = target: Cytochrome P450 2C9 (Homo sapiens) (UniProt P11712); experiment: Cytochrome P450 family 2 subfamily C member 9 (CYP2C9) small molecule antagonists: luciferase biochemical (cell-free) qHTS assay (AID 1645842; active = well fitted curve in the direction sought with a large enough effect in the repeat runs; an effect the other way counts as inactive or inconclusive; note: nearly all actives have a fitted effect of over 55% in size)
Sequence of Cytochrome P450 2C9 (Homo sapiens) (P11712 whole entry, looked up): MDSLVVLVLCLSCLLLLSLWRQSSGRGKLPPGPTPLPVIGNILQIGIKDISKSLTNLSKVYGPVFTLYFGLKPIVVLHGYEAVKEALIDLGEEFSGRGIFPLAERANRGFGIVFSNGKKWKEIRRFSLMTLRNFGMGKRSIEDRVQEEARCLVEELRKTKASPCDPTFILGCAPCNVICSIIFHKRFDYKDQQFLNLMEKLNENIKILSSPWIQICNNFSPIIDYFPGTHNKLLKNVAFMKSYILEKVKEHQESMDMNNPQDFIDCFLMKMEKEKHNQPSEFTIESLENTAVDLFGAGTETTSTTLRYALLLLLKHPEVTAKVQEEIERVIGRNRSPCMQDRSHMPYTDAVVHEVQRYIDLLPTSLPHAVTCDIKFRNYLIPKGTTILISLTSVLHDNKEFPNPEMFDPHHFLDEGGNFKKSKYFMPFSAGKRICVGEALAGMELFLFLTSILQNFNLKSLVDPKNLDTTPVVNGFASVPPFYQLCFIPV
Procedure, shortened: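 Luminescence, after 20 min with luciferin detection reagent, reflected CYP2C9 turnover during a 1 h NADPH-driven reaction at 37C. Enzyme-substrate mix contained 0.4% bovine serum albumin and was preincubated with compound 10 min at room temperature.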

[9] = qHTS profiling for inhibitors of Plasmodium falciparum proliferation (AID 504749); note: potency is the fitted concentration of half-maximal effect; nearly all actives have a fitted effect of over 60% in size; settings: P. falciparum in erythrocytes, SYBR Green DNA, 72 h
Procedure, shortened: (§1)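 P. falciparum-infected erythrocytes (0.3% parasitemia, 2.5% hematocrit final) were exposed to compounds for 72 h at 37 C in 5% CO2, then lysed with SYBR Green buffer overnight at room temperature; parasite DNA fluorescence was normalized to artemisinin and DMSO controls.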

3D7 = experiment: as above; settings: P. falciparum in erythrocytes, SYBR Green DNA, 72 h; series mostly up to 28.7 µM
Procedure, shortened: as §1

7G8 = experiment: as above; settings: P. falciparum in erythrocytes, SYBR Green DNA, 72 h; series mostly up to 12.8 µM
Procedure, shortened: as §1

AA1029 = experiment: as above; settings: P. falciparum in erythrocytes, SYBR Green DNA, 72 h; series mostly up to 28.7 µM
Procedure, shortened: as §1

AS120 = experiment: as above; settings: P. falciparum in erythrocytes, SYBR Green DNA, 72 h; series mostly up to 28.7 µM
Procedure, shortened: as §1

ATS189 = experiment: as above; settings: P. falciparum in erythrocytes, SYBR Green DNA, 72 h; series mostly up to 28.7 µM
Procedure, shortened: as §1

ATS95 = experiment: as above; settings: P. falciparum in erythrocytes, SYBR Green DNA, 72 h; series mostly up to 28.7 µM
Procedure, shortened: as §1

C2A = experiment: as above; settings: P. falciparum in erythrocytes, SYBR Green DNA, 72 h; series mostly up to 28.7 µM
Procedure, shortened: as §1

CP191 = experiment: as above; settings: P. falciparum in erythrocytes, SYBR Green DNA, 72 h; series mostly up to 28.7 µM
Procedure, shortened: as §1

CP192 = experiment: as above; settings: P. falciparum in erythrocytes, SYBR Green DNA, 72 h; series mostly up to 28.7 µM
Procedure, shortened: as §1

CP194 = experiment: as above; settings: P. falciparum in erythrocytes, SYBR Green DNA, 72 h; series mostly up to 28.7 µM
Procedure, shortened: as §1

CP201 = experiment: as above; settings: P. falciparum in erythrocytes, SYBR Green DNA, 72 h; series mostly up to 28.7 µM
Procedure, shortened: as §1

CP203 = experiment: as above; settings: P. falciparum in erythrocytes, SYBR Green DNA, 72 h; series mostly up to 28.7 µM
Procedure, shortened: as §1

CP211 = experiment: as above; settings: P. falciparum in erythrocytes, SYBR Green DNA, 72 h; series mostly up to 28.7 µM
Procedure, shortened: as §1

CP215 = experiment: as above; settings: P. falciparum in erythrocytes, SYBR Green DNA, 72 h; series mostly up to 28.7 µM
Procedure, shortened: as §1

CP217 = experiment: as above; settings: P. falciparum in erythrocytes, SYBR Green DNA, 72 h; series mostly up to 28.7 µM
Procedure, shortened: as §1

CP237 = experiment: as above; settings: P. falciparum in erythrocytes, SYBR Green DNA, 72 h; series mostly up to 28.7 µM
Procedure, shortened: as §1

CP238 = experiment: as above; settings: P. falciparum in erythrocytes, SYBR Green DNA, 72 h; series mostly up to 28.7 µM
Procedure, shortened: as §1

CP247 = experiment: as above; settings: P. falciparum in erythrocytes, SYBR Green DNA, 72 h; series mostly up to 28.7 µM
Procedure, shortened: as §1

CP250 = experiment: as above; settings: P. falciparum in erythrocytes, SYBR Green DNA, 72 h; series mostly up to 12.8 µM
Procedure, shortened: as §1

CP252 = experiment: as above; settings: P. falciparum in erythrocytes, SYBR Green DNA, 72 h; series mostly up to 12.8 µM
Procedure, shortened: as §1

CP256 = experiment: as above; settings: P. falciparum in erythrocytes, SYBR Green DNA, 72 h; series mostly up to 28.7 µM
Procedure, shortened: as §1

Measured: Potency

O=[As]O[As]=O (stereo unspecified)
inactive: [1] | [2] | [3] | [4] | [5] | [6] | [7] | [8]
active: [9]; parasite line A 8.91 µM | [9]; parasite line B 8.91 µM | 3D7 11.2 µM | 7G8 3.98 µM | AA1029 11.2 µM | AS120 11.2 µM | ATS189 8.91 µM | ATS95 10 µM | C2A 12.6 µM | CP191 11.2 µM | CP192 9.53 µM | CP194 13.5 µM | CP201 13.5 µM | CP203 10.7 µM | CP211 12 µM | CP215 13.5 µM | CP217 7.94 µM | CP237 11.2 µM | CP238 8.91 µM | CP247 7.94 µM | CP250 7.94 µM | CP252 12.6 µM | CP256 8.91 µM
